Only some compounds are listed: those with a hit (about 19% of all), similar ones and a draw of the others.
HT1080NT lethal: kills 2HG-producing HT-1080-NT fibrosarcoma cells. HT-1080-NT fibrosarcoma viability, CellTiter-Glo ATP luminescence, 48 h. Potency, µM (doses to about 46.1 µM), for the others: at the highest dose activity, negative = less viability, hits mostly cytotoxic. 360,000 tested, 1.6% active. AID 686970;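 also: NT is the 2HG producing partner of a matched IDH1 knockdown line; potency is read from the fitted curve at half-maximal effect; 0% = DMSO-treated cells and -100% = media-only wells without cells; nearly all actives have a fitted effect of over 55% in size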
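HT-1080-NT; 750 cells/well; 5% FBS RPMI; 48 h compound, 37 degrees C; CellTiter-Glo luminescence; curve fitting and curve-class assignment.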
IL-1B inflam inh: inhibitors of inflammasome signaling (IL-1 beta secretion); THP-1 LPS/ATP IL-1B secretion, AlphaLISA, 16 h; hits give low values; activity change, % at 57.5 µM; 360,000 tested, 4.7% active; AID 743279; in the data active = activity change below about -50%; inconclusive = mostly about -30% to -49%
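Secreted IL-1B measured by AlphaLISA bead assay after 16 h compound exposure of THP-1 cells; compounds (final up to 57.5 uM) added 1 h before LPS (250 ng/mL) and ATP (1.25 mM) stimulation; lower signal means less secretion.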
HT1080 IDH1KD tx: kills HT-1080 cells with IDH1 knockdown; HT-1080 IDH1 knockdown viability, ATP luminescence, 48 h; Potency, µM (highest dose often 46.1 µM), for inactives: top-dose activity, negative = toxicity, hits mostly cytotoxic; 360,000 tested, 2% active;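 also: potency is read from the fitted curve at half-maximal effect; 0% = DMSO wells and -100% = cell-free medium wells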
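Luminescent ATP read-out (CellTiter-Glo, 10 min at room temperature) after 48 h compound exposure at 37 °C gave viability of IDH1-knockdown HT-1080 cells. Activity was normalised to DMSO and cell-free wells, then fitted as concentration-response curves.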
TDP1 cell noCPT: qHTS for Inhibitors of human tyrosyl-DNA phosphodiesterase 1 (TDP1): qHTS in cells in absence of CPT; Potency, µM (highest dose often 46.2 µM), inactives show top-dose activity change, negative = growth inhibition, usual class: inhibitors; 420,000 tested, 15% active; DT40 Tdp1-/- hTDP1 cells, no CPT, ATP luminescence, 48 h; also: potency is read from the fitted curve at half-maximal effect; nearly all actives have a fitted effect of over 55% in size
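Compound effects on proliferation are scored in DT40 Tdp1-/-;hTDP1 cells in the absence of CPT. ATP levels (CellTiter-Glo luminescence) are recorded after a ≥48 hr, 37 °C incubation.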
DT40 TDP1 CPT: growth inhibition of DT40 Tdp1-/-;hTDP1 cells with camptothecin (screen for TDP1 inhibitors); chicken DT40 Tdp1-/-;hTDP1 cells + 20 nM CPT, ATP luminescence, 48 h; Potency, µM (titrated, usually from 46.2 µM), for inactives: at the highest dose activity change, negative = growth inhibition, most hits filed as inhibitors; 420,000 tested, 12% active; also: potency is read from the fitted curve at half-maximal effect; nearly all actives have a fitted effect of over 55% in size
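Chicken DT40 Tdp1-/- cells complemented with human TDP1, 400 cells/well, exposed to compounds plus 20 nM camptothecin for at least 48 h at 37 C; viability read as ATP content by CellTiter-Glo luminescence.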
Numbers without * were called inactive; ? = inconclusive; · = no result given; [ ] = remark or other dose. Unless noted, calls follow the shape of the dose curve; as a rule, active = well fitted curve in the direction sought with a large enough effect; inconclusive = small, poorly fitted or top-dose-only effect, or another doubt; inactive = no such curve, though single readings can be large; an effect the other way counts as inactive or inconclusive. Unless noted, % is scaled to controls: 0 for no effect and ±100 for the full control effect.

SMILES	HT1080NT lethal	IL-1B inflam inh	HT1080 IDH1KD tx	TDP1 cell noCPT	DT40 TDP1 CPT
CC(C)(C)NC(=O)C(c1cc2ccccc2o1)n1c(=O)c(-c2ccccc2)nc2ccccc21 (stereo not drawn)	-6%	26	-11%	?	?
CCNC(=O)C1(C)CCN(C(=O)c2cc(F)ccc2C)C1 (stereo not drawn)	21%	7	12%	-7%	-5%
CCOc1ccc(/C=C2\SC(N3CCc4ccccc4C3)=NC2=O)cc1	?	-54*	-22%	21µM*	29µM*
O=C(CSc1nnnn1C1CCCC1)c1ccc2c(c1)OCCO2	1%	?	-1%[9.24 µM]	?	21µM*
COc1ccc2nc(NC(=O)CSc3ccccc3)sc2c1	10%	-10	-1%	?	?
CCOCc1cc(CN2CCN(c3cccc(Cl)c3)CC2)c(O)c2ncccc12	·	·	·	7.3µM*	8.2µM*
C[C@H](CO)N1C[C@H](C)[C@@H](CN(C)S(=O)(=O)c2ccccc2)Oc2ccc(NS(=O)(=O)c3cccs3)cc2C1=O	0%	5	7%	8%	20%
COc1ccc(S(=O)(=O)N2CCNCC2)cc1	4%	-30	0%	-20%	-18%
Cc1ccccc1CN1CCc2nc(Nc3ccc4c(c3)OCCO4)ncc2C1	·	·	·	21µM*	23µM*
Nc1nc(CN2CCN(c3ccccn3)CC2)nc(Nc2ccc(Cl)cc2)n1	-32%	-22	-30%	6.5µM*	?
Cn1c(-c2ccc(C=O)s2)nc2c3ccccc3c3ccccc3c21	-4%	21	-10%	?	?
COC(=O)C1=C(C)Nc2ncnn2C1c1ccc(OC(=O)c2ccccc2)cc1 (stereo not drawn)	-3%	14	-10%	?	8.2µM*
COc1ccc(S(=O)(=O)N[C@H]2CC[C@H](CCNC(=O)c3ccccc3F)O[C@@H]2CO)cc1	18%	-77*	12%	-14%	-26%
COc1ccc(NC(=O)CN(C)C(=O)c2ccc3c(c2)CC(c2ccccc2)OC3=O)cc1 (stereo not drawn)	-3%	41	-1%	16µM*	26µM*
CCOC(=O)Cc1csc(NC(=O)CCc2ccc(S(=O)(=O)N3CCOCC3)cc2)n1	7%	15	9%	?	?
Cc1nc([N+](=O)[O-])cn1CC(O)c1ccc2c(c1)OCO2 (stereo not drawn)	·	·	·	4%	-11%
O=C(c1ccc(Cl)c(S(=O)(=O)N2CCOCC2)c1)N(c1ccccn1)C1CCCCC1	12%	29	8%	16µM*	?
CC1CCCN(S(=O)(=O)c2ccc(NC(=O)[C@@H]3CCCN3C(=O)c3cccs3)cc2)C1 (stereo partly drawn)	-5%	15	-3%	?	?
Cc1cc(C)c2nc(N3CCN(C(=O)c4cccs4)CC3)sc2c1	-15%	-70*	-12%	?	8%
CCC1CCCCN1C(=O)c1cc(COc2ccc3ncccc3c2)on1 (stereo not drawn)	-22%	-19	?	1µM*	1.8µM*
Cc1noc(C)c1COC(=O)c1ccc(S(=O)(=O)N2CCCCC2)cc1	-1%	6	-1%	-11%	-2%
NC(=O)c1cccc(-c2cccc3nccn23)c1	0%	10	1%	-2%	-4%
C=CCNC(=S)N/N=C/c1ccc(-c2ccc(OC)cc2)o1	?	-3	?	4.6µM*	4.1µM*
COc1ccccc1N1CCN(C(=O)C(NS(=O)(=O)c2cccs2)c2ccccc2)CC1 (stereo not drawn)	12%	0	6%	?	?
Cc1c(NC(=O)CSc2nnc(C(C)N(C)C)n2-c2ccccc2)c(=O)n(-c2ccccc2)n1C (stereo not drawn)	-5%	0	1%	7%	0%
SMILES	HT1080NT lethal	IL-1B inflam inh	HT1080 IDH1KD tx	TDP1 cell noCPT	DT40 TDP1 CPT
Cc1ccc(C(=O)NCc2ccccn2)cc1S(=O)(=O)N1CCOCC1	3%	-11	7%	-1%	4%
O=C(Nc1cnn(Cc2ccc(F)cc2)c1)C(c1ccccc1)c1ccccc1	?	-6	?	21µM*	?
COc1ccc(NC(=O)c2cc(C3CCCCN3C(=O)Cc3ccc(N(C)C)cc3)on2)c(C)c1 (stereo not drawn)	-14%	-5	-2%	?	21µM*
O=C(CN1C(=O)c2cccnc2Oc2ccc(Cl)cc21)NC1CCCCCC1	-3%	0	-13%	-1%	-14%
O=C(Nc1cccc(-c2csc(Nc3ccccc3)n2)c1)c1ccccc1	-26%	-61*	-26%	21µM*	?
Nc1cccc(CCc2nc3cc4ccccc4cc3[nH]2)c1	?	?	10µM*	4.1µM*	3.3µM*
CC1CN(C)C(C)CC1OC(=O)C(c1ccccc1)c1ccccc1 (stereo not drawn)	-14%	?	-10%	23µM*	?
Cc1cc2occ(CC(=O)N(C)CC(=O)Nc3cccc(F)c3)c2cc1C	-5%	14	-1%	-22%	-8%
CCOC(=O)[C@@H](NC(=O)/C=C/[C@H]1O[C@@H](n2cc(C)c(=O)[nH]c2=O)C[C@@H]1O)C(C)C	10%	33	16%	-2%	15%
Cc1ccc(NC(=O)CN(C)S(=O)(=O)c2ccc3[nH]c4c(c3c2)CCCC4)c(Cl)c1	·	·	·	18µM*	?
Cc1ccc(NC(=O)c2c(NC(=O)c3ccco3)sc3c2CCC(C(C)(C)C)C3)c(C)c1 (stereo not drawn)	·	·	·	3%	-4%
CCOCCCNC(=O)Cn1cc2c(n1)-c1c(oc(C(=O)N3CCCC3)c1C)CC2	0%	18	-3%	?	?
CCOC(=O)N1CCc2c(sc3c2c(=O)n(-c2ccc(CC)cc2)c(=O)n3CC(=O)c2ccc(F)cc2)C1	·	·	·	?	13µM*
O=C(O)c1ccccc1-c1ccccc1C(=O)Nc1cccc(-c2nc3ccccc3o2)c1	-9%	-9	-21%	-33%	-16%
Cc1ccc(C#N)c(SCC(=O)Nc2nccs2)n1	0%	15	0%	?	-23%
COc1ccc(CNC(=O)CN2C(=O)c3ccc([N+](=O)[O-])cc3C2=O)cc1	-2%	18	2%	1%	1%
CCC1=Nc2cc(C(=O)NCCc3ccccc3)ccc2Sc2ccc(Cl)cc21	·	·	·	6.5µM*	8.2µM*
COc1cccc(C(C)(O)c2nc(-c3ccc(C)c(C)c3)cs2)c1 (stereo not drawn)	-28%	17	?	?	?
CCC(CC)NC(=O)Cc1ccccc1[N+](=O)[O-]	4%	0	3%	-4%	0%
CCn1c(SCC(=O)NC2=NCCS2)nnc1C(C)NC(=O)c1ccc(Cl)cc1 (stereo not drawn)	5%	-17	0%	-2%	-9%

Screening results: PubChem BioAssay, National Center for Advancing Translational Sciences (NCATS)
